Measured values: PubChem BioAssay (NCATS)
Where “and” joins values, the source holds several entries; their conditions need not be identical. Identical values can stand only once. Results filed as inconclusive are left out. A call without a number means that no potency is given here. Some structures have more than one record in an assay (separate samples or runs), and their calls can disagree. Calls of active or inactive are those of the source. Unless noted, calls follow the shape of the dose curve; as a rule, active = well fitted curve in the direction sought with a large enough effect; inconclusive = small, poorly fitted or top-dose-only effect, or another doubt; inactive = no such curve, though single readings can be large; an effect the other way counts as inactive or inconclusive.

Experiments:
[1] = biological target: Cytochrome P450 2D6 (Homo sapiens) (UniProt P10635); test: Cytochrome P450 family 2 subfamily D member 6 (CYP2D6) small molecule antagonists: luciferase biochemical (cell-free) qHTS assay (AID 1645840; active = well fitted curve in the direction sought with a large enough effect in the repeat runs; an effect the other way counts as inactive or inconclusive; also: nearly all actives have a fitted effect of over 55% in size; also: potency is read from the fitted curve at half-maximal effect)
Outline: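 P450-Glo CYP2D6 system: proluciferin substrate converted by enzyme to luciferin, read by luminescence proportional to activity. Enzyme-substrate mix with compound 10 min at room temperature, then NADPH regeneration 1 h before detection reagent.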

[2] = Primary qHTS for inhibitors of nuclear receptor binding SET domain protein 2 (NSD2) in an RCH-ACV wild type WT cells (2C) (AID 1645877); also: nearly all actives have a fitted effect of over 70% in size; also: potency is read from the fitted curve at half-maximal effect
[3] = Primary qHTS for inhibitors of nuclear receptor binding SET domain protein 2 (NSD2) in an isogenic RCH-ACV NSD2 p.E1099K mutant (9B) (AID 1645876); also: nearly all actives have a fitted effect of over 70% in size; also: potency is read from the fitted curve at half-maximal effect
[4] = biological target: Cytochrome P450 3A4 (Homo sapiens) (UniProt P08684); test: Cytochrome P450 family 3 subfamily A member 4 (CYP3A4) small molecule antagonists: luciferase qHTS assay (AID 1645841; active = well fitted curve in the direction sought with a large enough effect in the repeat runs; an effect the other way counts as inactive or inconclusive; also: nearly all actives have a fitted effect of over 45% in size)
Outline: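 P450-Glo CYP3A4 enzyme with proluciferin substrate preincubated 10 min with compound at room temperature, then NADPH regeneration 1 h. Luciferin detection reagent added for 20 min; luminescence recorded. Ketoconazole positive control.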

[5] = biological target: Cytochrome P450 2C9 (Homo sapiens) (UniProt P11712); test: Cytochrome P450 family 2 subfamily C member 9 (CYP2C9) small molecule antagonists: luciferase biochemical (cell-free) qHTS assay (AID 1645842; active = well fitted curve in the direction sought with a large enough effect in the repeat runs; an effect the other way counts as inactive or inconclusive; also: nearly all actives have a fitted effect of over 55% in size; also: potency is read from the fitted curve at half-maximal effect)
Outline: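 P450-Glo CYP2C9 system: proluciferin substrate with enzyme in mix containing 0.4% BSA, 10 min at room temperature, then NADPH regeneration solution added and incubated 1 h at 37C. Detection reagent stopped reaction; luminescence read after 20 min as RLU.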

Chain of Cytochrome P450 3A4 (Homo sapiens) (P08684 whole entry, looked up): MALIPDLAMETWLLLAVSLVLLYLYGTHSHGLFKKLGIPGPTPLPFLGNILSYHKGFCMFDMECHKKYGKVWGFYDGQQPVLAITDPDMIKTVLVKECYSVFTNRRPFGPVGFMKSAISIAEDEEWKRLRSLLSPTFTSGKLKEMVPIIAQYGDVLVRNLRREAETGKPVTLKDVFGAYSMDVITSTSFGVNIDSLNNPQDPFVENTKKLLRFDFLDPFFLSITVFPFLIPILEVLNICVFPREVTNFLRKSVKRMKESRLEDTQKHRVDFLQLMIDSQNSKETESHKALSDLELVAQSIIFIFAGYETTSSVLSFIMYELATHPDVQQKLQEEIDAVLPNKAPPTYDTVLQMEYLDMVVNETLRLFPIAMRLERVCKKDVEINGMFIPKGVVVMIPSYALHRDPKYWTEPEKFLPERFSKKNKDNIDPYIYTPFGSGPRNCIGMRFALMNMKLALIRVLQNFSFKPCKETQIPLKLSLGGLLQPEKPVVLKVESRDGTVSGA
Chain of Cytochrome P450 2C9 (Homo sapiens) (P11712 whole entry, looked up): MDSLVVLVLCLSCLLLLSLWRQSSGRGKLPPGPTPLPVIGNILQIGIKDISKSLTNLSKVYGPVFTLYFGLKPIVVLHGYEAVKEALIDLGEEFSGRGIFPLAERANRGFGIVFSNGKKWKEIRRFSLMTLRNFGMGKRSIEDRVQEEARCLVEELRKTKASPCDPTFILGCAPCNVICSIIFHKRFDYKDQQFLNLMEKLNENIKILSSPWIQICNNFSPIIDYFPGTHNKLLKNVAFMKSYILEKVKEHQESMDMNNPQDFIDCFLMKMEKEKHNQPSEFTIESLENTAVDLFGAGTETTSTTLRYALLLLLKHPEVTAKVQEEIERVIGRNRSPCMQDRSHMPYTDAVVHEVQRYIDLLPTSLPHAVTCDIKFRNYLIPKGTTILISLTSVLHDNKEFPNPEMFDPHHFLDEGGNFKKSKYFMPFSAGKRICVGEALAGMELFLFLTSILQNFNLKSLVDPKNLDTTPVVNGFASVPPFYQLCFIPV
Chain of Cytochrome P450 2D6 (Homo sapiens) (P10635 whole entry, looked up): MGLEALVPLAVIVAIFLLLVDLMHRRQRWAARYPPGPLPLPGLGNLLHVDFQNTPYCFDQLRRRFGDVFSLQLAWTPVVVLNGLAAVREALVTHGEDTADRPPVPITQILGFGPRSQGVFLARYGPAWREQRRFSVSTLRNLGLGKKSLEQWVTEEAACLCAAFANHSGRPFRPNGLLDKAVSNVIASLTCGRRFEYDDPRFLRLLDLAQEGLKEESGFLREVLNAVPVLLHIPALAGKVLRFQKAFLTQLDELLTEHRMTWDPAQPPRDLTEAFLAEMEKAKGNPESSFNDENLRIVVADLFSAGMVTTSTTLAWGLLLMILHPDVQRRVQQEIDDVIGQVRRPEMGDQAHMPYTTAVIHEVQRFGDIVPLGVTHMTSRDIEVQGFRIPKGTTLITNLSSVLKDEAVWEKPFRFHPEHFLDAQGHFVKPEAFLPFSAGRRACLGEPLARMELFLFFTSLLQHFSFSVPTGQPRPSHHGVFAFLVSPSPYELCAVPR

Structure (SMILES)	Potency [1]	Potency [2]	Potency [3]	Potency [4]	Potency [5]
C[C@]12CCC(=O)C=C1CC[C@@H]1[C@@H]2[C@@H](O)C[C@@]2(C)[C@H]1CC[C@]2(O)C(=O)COC(=O)CCC(=O)O	inactive	1.88 µM (active)			
O=C1CC(c2ccc(Cl)cc2)CC(=O)N1	inactive	inactive	inactive		
COC(=O)C1=C(C)NC(C)=C(C(=O)OCCc2ccc(N3CCN(C(c4ccccc4)c4ccccc4)CC3)cc2)C1c1cccc([N+](=O)[O-])c1 (centres undefined)	inactive	inactive	inactive		
Nc1c[n+](N2CCOCC2)no1	inactive	inactive	inactive		
CCO[C@H](Cc1ccc(OCCc2ccc(OS(C)(=O)=O)cc2)cc1)C(=O)O	inactive	inactive	inactive		
CC1c2ccccc2CN1NC(=O)c1ccc(Cl)c(S(N)(=O)=O)c1 (centres undefined)		inactive	inactive	inactive	inactive
Nc1c(I)cc(I)c(C(=O)N(CCC(=O)O)c2ccccc2)c1I	inactive	inactive	inactive		
CC(C)NCCCC1(C(N)=O)c2ccccc2-c2ccccc21	3.89 µM (active)	inactive	inactive		
CC(=O)[C@H]1CC[C@H]2[C@@H]3C=CC4=CC(=O)CC[C@@]4(C)[C@@H]3CC[C@]12C	15.5 µM (active)	23.7 µM (active) and inactive	13.3 µM (active) and inactive		
N=C(N)c1ccc(OCCCOc2ccc(C(=N)N)cc2)cc1				inactive	
O=C(OCC1(COC(=O)c2cccnc2)CCCC(COC(=O)c2cccnc2)(COC(=O)c2cccnc2)C1O)c1cccnc1	inactive	inactive	inactive		
C[C@H]1C[C@H](O)c2ccsc2S1(=O)=O	inactive	inactive			
Nc1nnnn1-c1ccccc1	inactive	inactive	inactive		
C[C@H]1NCc2cc(-c3ccc4c(=O)c(C(=O)O)cn(C5CC5)c4c3OC(F)F)ccc21	inactive	inactive	inactive		
CCCc1ncc(C(=O)O)s1	inactive	inactive	inactive		
COc1c(C)c2c(c(O)c1C/C=C(\C)CCC(=O)OCCN1CCOCC1)C(=O)OC2	13.8 µM (active)	0.376 µM (active)	473 nM (active) and 525 nM (active)		
N#CC1(c2ccc(F)cc2)CCC(=O)CC1	inactive	inactive	inactive		
CO/N=C(\C(=O)O)c1csc(NC(=O)CCl)n1	inactive	inactive	inactive		

Structure (SMILES)	Potency [1]	Potency [2]	Potency [3]	Potency [4]	Potency [5]
CC(C)(C)C(=O)OCOC(=O)C1N2C(=O)CC2S(=O)(=O)C1(C)C (centres undefined)	inactive	inactive	inactive		
OCc1cccnc1		inactive	inactive	inactive	inactive
CCC(=O)Oc1ccc2c(c1)CC[C@@H]1[C@@H]2CC[C@@]2(C)[C@H]1C[C@@H](OC(=O)CC)[C@@H]2OC(=O)CC					8.71 µM (active)
O=C(OCC(COC(=O)c1cccnc1)(COC(=O)c1cccnc1)COC(=O)c1cccnc1)c1cccnc1	inactive	inactive	inactive		
COc1ccc(-n2nc(CCC(=O)N(C)O)cc2-c2ccc(Cl)cc2)cc1	4.9 µM (active)	7.5 µM (active)	8.41 µM (active)		
CCOC(=O)Oc1ccc(CCNC(=O)[C@H](CCSC)NC(C)=O)cc1OC(=O)OCC	inactive	inactive	inactive		
CC(C)C(C)(C)C(C)(C)C(C)(C)S	inactive	inactive	inactive		
CC(=O)Oc1ccc(C2(c3ccc(OC(C)=O)cc3)Oc3ccccc3NC2=O)cc1	inactive	10.3 µM (active)	8.17 µM (active)		
C[N+]1(CC2COC(c3ccccc3)(c3ccccc3)O2)CCCCC1 (centres undefined)		2.59 µM (active)			inactive
OC1(c2ccc(Cl)c(C(F)(F)F)c2)CCN(CCCC(c2ccc(F)cc2)c2ccc(F)cc2)CC1		4.73 µM (active) and 4.59 µM (active)	4.22 µM (active) and 3.25 µM (active)		15.5 µM (active)
CCCCCCCC(=O)[O-].CCCCCCCC(=O)[O-].[Zn+2]		inactive	inactive		inactive
CCCC(CCC)(C(=O)OCC)C(=O)OCC		inactive	inactive		inactive
Nc1c(NC/C=C\COc2cc(CN3CCCCC3)ccn2)c(=O)c1=O		inactive	inactive		inactive
Cc1cccc(C)c1NC(=O)c1cc(S(N)(=O)=O)c(Cl)cc1O		inactive	inactive		inactive
CCC(=O)O[C@]1(C(=O)COC)[C@@H](C)C[C@H]2[C@@H]3CCC4=CC(=O)C=C[C@]4(C)C3(F)[C@@H](O)C[C@@]21C (some centres undefined)		0.0033 µM (active)			24.5 µM (active)
Nc1ccc([N+](=O)[O-])c(C(F)(F)F)c1		inactive	inactive		inactive
C[C@@H]1CCC[C@H](C)N1CCCC(O)(c1ccccc1)c1ccccn1 (some centres undefined)		inactive	inactive		inactive
